This note sets out measurements from PubChem BioAssay.

The source made the active and inactive calls.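 The calls were made as follows, unless noted: active = NADPH fluorescence slope more negative than the mean of all samples by about 3 SD, 99.7% confidence; inactive = the rest.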

Assay [1] is described as follows: inhibitors of E-selectin induction by TNFa, primary screen, imaging, HUVEC, immunofluorescence, MLSMR starter and 10KST1 sets (AID 487;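 active = visually confirmed hit in the image check and inhibition above 20%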;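 as to inhibition: signal is fraction of cell area covered by stained E-selectin grains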;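 as to nuclei count: 100% = median nuclei count of all wells on the same plate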). The following applies: HUVEC TNFalpha-induced E-selectin immunofluorescence imaging, at 2 µM; inhibition: stronger effect = higher value; nuclei count: measured here: cell number, toxicity.
Assay [2] in a line: DUSP6 inhibitors restoring Erk phosphorylation by chemical complementation, primary imaging in DUSP6-transfected HeLa (AID 609;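 active = compounds giving at least 50% inhibition in the cell-based MKP-3 phosphatase rescue imaging test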;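 as to inhibition: phospho-Erk level distribution per well compared with pooled transfected vehicle control wells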). The following applies: HeLa MKP-3 transfected, phospho-Erk imaging KS statistic, at 10 µM, cells stimulated with TPA for 15 min.
For assay [3], the target named is Dual specificity protein phosphatase 6 (Homo sapiens) (UniProt Q16828). Described as above. The following applies: HeLa MKP-3 transfected, phospho-Erk imaging KS statistic; at 10 µM; stronger effect = higher value; cells stimulated with TPA for 15 min.
The target in assay [4] is Voltage-gated potassium channel subunit beta-2 (Rattus norvegicus) (UniProt P62483). Kind of assay: KvBeta enzyme negative modulators, primary screen, biochemical, NADPH fluorescence (AID 622;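 active = fluorescence slope higher than the sample average by over 3 SD, cut at about -0.22 in these data, passing the limit was not always enough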;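 also: slope of raw intensity against log time taken from 70 to 1610 s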). The following applies: recombinant KvBeta, 4-cyanobenzaldehyde reduction, at 10 µM, stronger effect = higher value.
Assay [5] has the same target. Nature of the assay: KvBeta positive modulators, primary screen, biochemical, NADPH fluorescence (AID 623).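 Also: fluorescence intensity change per second fitted from 20 to 320 s.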 To be noted: Recombinant KvBeta, NADPH fluorescence decrease slope, 10 min; at 10 µM; stronger effect = lower value.
Assay [6] deals with Muscarinic acetylcholine receptor M4 (Homo sapiens) (UniProt P08173). Nature of the assay: compounds altering M4/GIRK thallium flux, either direction, primary screen, M4 allosteric agonist project, cell-based, HEK293 M4/GIRK, BTC-AM (AID 625;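 active = fluorescence slope after compound addition differing from the mean of all tested samples at 99.7% confidence, mostly higher but some lower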;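 also: thallium influx through GIRK channels coupled to M4 in HEK293 cells with BTC-AM dye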). The following applies: at 10 µM, actives lie on both sides.
A short description of assay [7]: inhibitors of larval lipid processing in zebrafish, primary screen, whole organism, PED6 fluorescence, gall bladder and intestine (AID 686;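 active = a full or partial loss of lipid-probe fluorescence in the fish gall bladder, intestine or both, judged by eye; inactive = no fluorescence loss, or compound toxic to the fish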;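 also: larvae 5 to 7 days old with five fish per well; signal comes from phospholipase A2 cleavage of quenched PED6 carried via bile; overnight exposure to compound and PED6 before scoring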). The following applies: Zebrafish larvae PED6 lipid processing, fluorescence scoring; screened at 20 µM (by protocol).
Assay [8] in a line: inhibitors of Chlamydomonas gravitaxis, primary screen, whole organism, Chlamydomonas reinhardtii, WT vs cilia-less mutant, absorbance, 96-well (AID 463189;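 active = inhibition at or above 50% relative to wild type and mutant plate controls; inactive = inhibition below 50%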;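 also: 0% = wild type cc124 cells in DMSO and 100% = ciliumless bld1 mutant cells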). The following applies: OD600 absorbance, 2 days, at 10 µM, stronger effect = higher value.
Where [9] appears, read: measured here: cell density z-score.
The mark [10] stands for this setting: measured here: nuclear c-Myc green intensity z-score.
The mark [11] stands for this setting: measured here: nuclear pErk red intensity z-score, stronger effect = higher value.

The inhibition is the drop in the measured response relative to a control, in per cent.

Muscarinic acetylcholine receptor M4 (Homo sapiens), sequence (P08173 whole entry, looked up): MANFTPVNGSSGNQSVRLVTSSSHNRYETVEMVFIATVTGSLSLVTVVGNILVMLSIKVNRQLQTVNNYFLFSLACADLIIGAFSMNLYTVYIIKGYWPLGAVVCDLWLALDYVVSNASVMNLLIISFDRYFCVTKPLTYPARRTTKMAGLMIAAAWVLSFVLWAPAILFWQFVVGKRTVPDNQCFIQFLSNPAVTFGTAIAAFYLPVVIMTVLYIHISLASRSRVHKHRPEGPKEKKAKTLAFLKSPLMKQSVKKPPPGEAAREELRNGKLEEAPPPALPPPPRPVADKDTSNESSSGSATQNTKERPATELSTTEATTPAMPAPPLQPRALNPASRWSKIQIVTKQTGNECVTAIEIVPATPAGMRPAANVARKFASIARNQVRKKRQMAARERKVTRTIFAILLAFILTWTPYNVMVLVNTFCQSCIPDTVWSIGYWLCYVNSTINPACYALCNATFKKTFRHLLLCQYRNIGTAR
Voltage-gated potassium channel subunit beta-2 (Rattus norvegicus), sequence (P62483 whole entry, looked up): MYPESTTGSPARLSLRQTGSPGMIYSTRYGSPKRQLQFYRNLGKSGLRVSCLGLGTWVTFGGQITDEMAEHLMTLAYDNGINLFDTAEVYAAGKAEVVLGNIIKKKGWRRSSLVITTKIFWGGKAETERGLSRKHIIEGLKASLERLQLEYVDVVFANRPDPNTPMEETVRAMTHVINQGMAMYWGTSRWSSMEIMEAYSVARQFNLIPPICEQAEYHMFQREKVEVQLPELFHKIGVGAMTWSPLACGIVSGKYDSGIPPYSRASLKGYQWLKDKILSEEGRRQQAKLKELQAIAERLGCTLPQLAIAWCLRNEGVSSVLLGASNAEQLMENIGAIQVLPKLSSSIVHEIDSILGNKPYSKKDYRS
Dual specificity protein phosphatase 6 (Homo sapiens), sequence (Q16828 whole entry, looked up): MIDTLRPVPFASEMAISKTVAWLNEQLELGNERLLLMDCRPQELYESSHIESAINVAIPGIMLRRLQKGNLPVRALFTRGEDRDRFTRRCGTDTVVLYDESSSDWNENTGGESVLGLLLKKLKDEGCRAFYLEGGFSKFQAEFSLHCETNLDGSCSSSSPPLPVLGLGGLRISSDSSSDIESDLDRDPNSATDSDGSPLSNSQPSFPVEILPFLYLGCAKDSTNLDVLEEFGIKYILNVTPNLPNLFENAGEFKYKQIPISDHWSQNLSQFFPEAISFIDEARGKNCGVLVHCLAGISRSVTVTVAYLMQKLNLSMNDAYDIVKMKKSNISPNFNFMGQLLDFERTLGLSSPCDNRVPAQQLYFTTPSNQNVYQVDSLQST

Take `O=P(O)(c1ccccc1)c1ccccc1O`: the inhibition was 2% (inactive) in assay [1], 5.57% (inactive) in assay [3] and 28.7% (inactive) in assay [8]. Further, in assay [1], the nuclei count was 77.2%. For the same molecule, the z-score came to 0.571 in assay [2] (setting [9]), 0.329 in assay [2] (setting [10]) and 0.814 in assay [2] (setting [11]). For the same molecule, the fluorescence slope in assay [4] was -0.452 (inactive); in assay [6] it was 0.00546 (inactive). Moreover, the NADPH fluorescence slope in assay [5] is -1.5e-05 (inactive). Also, the molecule was classed as inactive in assay [7].

On to `Clc1ccc2nc(N3CCNCC3)nc(-c3ccccc3)c2c1`, for which the values for the inhibition in assay [1], in assay [3] and in assay [8] were 14.5% (inactive), 7.48% (inactive) and 151% (active), respectively. This molecule also had a nuclei count in assay [1] of 144%. The z-score in assay [2] (setting [9]) is 0.81; in assay [2] (setting [10]) it was -0.0975; in assay [2] (setting [11]) it was 1.71. For the same molecule, the fluorescence slope was -0.23 (inactive) in assay [4] and 0.00627 (inactive) in assay [6]. In addition, in assay [5], the NADPH fluorescence slope was -6.4e-06 (inactive). Besides, the call in assay [7] was inactive.

Take `CCOC(=O)c1ccc(CSc2ncn[nH]2)o1`: the inhibition in assay [1] is -61.8% (inactive); in assay [3] it was 17% (inactive); in assay [8] it was 10.3% (inactive). In assay [1], this molecule registered a nuclei count of 156%. Also, the z-score in assay [2] (setting [9]) was 0.633; in assay [2] (setting [10]) it was -0.893; in assay [2] (setting [11]), -0.304. Also, the fluorescence slope was -0.407 (inactive) in assay [4] and 0.00583 (inactive) in assay [6]. In addition, the NADPH fluorescence slope in assay [5] is -3.4e-05 (inactive). Besides, the outcome in assay [7] was inactive.

For the molecule `CCn1cc(/C=N/O)c(C)n1`, the inhibition in assay [1] is -98.3% (inactive); in assay [3], 13.2% (inactive); in assay [8], 17.2% (inactive). In assay [1], this molecule returned a nuclei count of 153%. Besides, the values for the z-score in assay [2] (setting [9]), in assay [2] (setting [10]) and in assay [2] (setting [11]) were 1.83, -0.528 and -0.0353, respectively. In addition, the fluorescence slope in assay [4] was -0.345 (inactive); in assay [6], 0.00667 (inactive). Further, the NADPH fluorescence slope in assay [5] is -3.9e-05 (inactive). Also, in assay [7], the molecule was called inactive.

As for `Cc1nc2sc(C)c(C)c2c(=O)o1`, the results for the inhibition in assay [1], in assay [3] and in assay [8] were -24.2% (inactive), -5.89% (inactive) and 6.15% (inactive), respectively. In assay [1], the nuclei count is 180%. The z-score in assay [2] (setting [9]) is -0.563; in assay [2] (setting [10]), -1.75; in assay [2] (setting [11]) it was 1.05. Further, the fluorescence slope is -0.39 (inactive) in assay [4] and 0.0058 (inactive) in assay [6]. Also, the NADPH fluorescence slope in assay [5] was -4.5e-05 (inactive). For the same molecule, the result in assay [7] was inactive.

Consider `CCCOc1ccc(Cl)cc1CN1CCOCC1`, for which the results for the inhibition in assay [1], in assay [3] and in assay [8] were -21.7% (inactive), 20.8% (inactive) and 32.2% (inactive), respectively. For the same molecule, the nuclei count in assay [1] stood at 67.6%. In addition, the z-score was 0.154 in assay [2] (setting [9]), -1.58 in assay [2] (setting [10]) and -0.239 in assay [2] (setting [11]). In addition, the fluorescence slope in assay [4] was -0.499 (inactive); in assay [6], 0.0115 (inactive). For the same molecule, the NADPH fluorescence slope in assay [5] is -3e-05 (inactive). Further, the result in assay [7] was inactive.

Take `CCOC(=O)c1ccc(NCC(O)COc2ccccc2)cc1` (stereo not given): the inhibition in assay [1] is -60.3% (inactive); in assay [3] it was 3.66% (inactive); in assay [8], 3.53% (inactive). Further, the nuclei count in assay [1] was determined as 138%. Moreover, the results for the z-score in assay [2] (setting [9]), in assay [2] (setting [10]) and in assay [2] (setting [11]) were 1.4, -0.621 and -0.757, respectively. The fluorescence slope is -0.343 (inactive) in assay [4] and 0.00673 (inactive) in assay [6]. Also, the NADPH fluorescence slope in assay [5] is -1.2e-05 (inactive). In addition, the molecule was called inactive in assay [7].

For `O=C(CCN1CCCC1Cc1ccccc1)c1ccc2c(c1)OCCO2` (stereo not given), the inhibition is -106% (inactive) in assay [1], 1.75% (inactive) in assay [3] and 7.98% (inactive) in assay [8]. This molecule also displayed a nuclei count in assay [1] of 162%. The values for the z-score in assay [2] (setting [9]), in assay [2] (setting [10]) and in assay [2] (setting [11]) were -1.44, -1.2 and 0.369, respectively. Further, the fluorescence slope in assay [4] was -0.423 (inactive); in assay [6], 0.00498 (inactive). The NADPH fluorescence slope in assay [5] was -6.5e-05 (inactive). In addition, the molecule was classed as inactive in assay [7].

As to `COCCN(Cc1ccccc1)P(=O)(O)c1ccccc1OCC(=O)O`, the values for the inhibition in assay [1], in assay [3] and in assay [8] were -21.2% (inactive), 15.1% (inactive) and 19.2% (inactive), respectively. For the same molecule, the nuclei count in assay [1] was 151%. The z-score in assay [2] (setting [9]) is 1.19; in assay [2] (setting [10]), -1.67; in assay [2] (setting [11]) it was 0.944. In addition, the fluorescence slope in assay [4] is -0.446 (inactive); in assay [6] it was 0.00543 (inactive). The NADPH fluorescence slope in assay [5] was -4.4e-05 (inactive). Besides, the molecule was called inactive in assay [7].

Take `COc1ccc(-n2c(C)c(C(C)=O)c3cc(O)ccc32)cc1`: the inhibition in assay [1] was 4.2% (inactive); in assay [3] it was 9.39% (inactive); in assay [8], 30.2% (inactive). Also, in assay [1], the nuclei count is 135%. Further, the z-score in assay [2] (setting [9]) was -0.551; in assay [2] (setting [10]), -0.198; in assay [2] (setting [11]) it was 0.861. Besides, the fluorescence slope is -0.4 (inactive) in assay [4] and 0.00708 (inactive) in assay [6]. Moreover, the NADPH fluorescence slope in assay [5] was -4.1e-05 (inactive). Also, in assay [7], the molecule was classed as inactive.

In the case of `O=c1/c(=C/c2ccccn2)sc2n1CN(c1ccccc1)CN=2`, the inhibition in assay [1] was 15.3% (inactive); in assay [3] it was 34.2% (inactive); in assay [8], 32% (inactive). This molecule yielded a nuclei count in assay [1] of 137%. The figures for the z-score in assay [2] (setting [9]), in assay [2] (setting [10]) and in assay [2] (setting [11]) were 0.878, 0.58 and -0.986, respectively. In addition, the fluorescence slope is -0.4 (inactive) in assay [4] and 0.00773 (inactive) in assay [6]. In addition, in assay [5], the NADPH fluorescence slope is -4.8e-05 (inactive). The result in assay [7] was inactive.

As to `O=C(c1ccc(N2C(=O)C3CC=C(Cl)CC3C2=O)cc1)N1CCCCC1` (stereo not given), the inhibition in assay [1] is -148% (inactive); in assay [3], 15.1% (inactive); in assay [8] it was -0.983% (inactive). Moreover, the nuclei count in assay [1] is 163%. Besides, the figures for the z-score in assay [2] (setting [9]), in assay [2] (setting [10]) and in assay [2] (setting [11]) were 0.548, -0.00489 and -2.02, respectively. Besides, the fluorescence slope in assay [4] was -0.379 (inactive); in assay [6], 0.00666 (inactive). Also, the NADPH fluorescence slope in assay [5] was -2.5e-05 (inactive). In addition, the result in assay [7] was inactive.

As for `NC(=O)c1ccccc1OCCOCCOCCOc1ccccc1C(N)=O`, the inhibition in assay [1] was -40% (inactive); in assay [3], 3.66% (inactive); in assay [8] it was 21.6% (inactive). In assay [1], the nuclei count worked out at 141%. Also, the z-score was 0.988 in assay [2] (setting [9]), 0.573 in assay [2] (setting [10]) and -0.494 in assay [2] (setting [11]). Besides, the fluorescence slope is -0.379 (inactive) in assay [4] and 0.00555 (inactive) in assay [6]. In addition, the NADPH fluorescence slope in assay [5] is -3.2e-05 (inactive). The result in assay [7] was inactive.

For `O=C(NC1CCCCC1)[C@H](O)[C@@H](O)C(=O)NC1CCCCC1`, the inhibition was -94% (inactive) in assay [1], 5.57% (inactive) in assay [3] and -2.73% (inactive) in assay [8]. In assay [1], this molecule showed a nuclei count of 140%. The z-score is -1.12 in assay [2] (setting [9]), 0.563 in assay [2] (setting [10]) and 0.453 in assay [2] (setting [11]). The results for the fluorescence slope in assay [4] and in assay [6] were -0.381 (inactive) and 0.00717 (inactive), respectively. The NADPH fluorescence slope in assay [5] was -4.7e-05 (inactive). Further, in assay [7], the result was inactive.

With `CCCCOc1ccccc1P(=O)(O)CP(=O)(c1ccccc1)c1ccccc1`, the inhibition is -205% (inactive) in assay [1], -5.89% (inactive) in assay [3] and 2.4% (inactive) in assay [8]. In assay [1], the nuclei count came to 192%. For the same molecule, the results for the z-score in assay [2] (setting [9]), in assay [2] (setting [10]) and in assay [2] (setting [11]) were -0.204, -0.49 and 0.473, respectively. For the same molecule, the fluorescence slope in assay [4] is -0.436 (inactive); in assay [6], 0.00473 (inactive). The NADPH fluorescence slope in assay [5] is -3e-05 (inactive). Further, in assay [7], the molecule was called inactive.
